# PubChem BioAssay AID602144 (Vanderbilt Specialized Chemistry Center, 2011)
# Values without a mark were called inactive. The source made the active and inactive calls. Cut-off read from the data, not from the text of the source: active = remaining activity below about 50%; inactive = the rest.
# Target: Phospholipase D1 (Homo sapiens) (UniProt Q13393)
# Assay: cellular phospholipase D1 activity inhibition – Calu-1 cells, single concentration (AID 602144);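 note: tested at 200 nM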
# Settings: cellular PLD1 activity, stronger effect = lower value
# Chain of Phospholipase D1 (Homo sapiens) (Q13393 whole entry, looked up): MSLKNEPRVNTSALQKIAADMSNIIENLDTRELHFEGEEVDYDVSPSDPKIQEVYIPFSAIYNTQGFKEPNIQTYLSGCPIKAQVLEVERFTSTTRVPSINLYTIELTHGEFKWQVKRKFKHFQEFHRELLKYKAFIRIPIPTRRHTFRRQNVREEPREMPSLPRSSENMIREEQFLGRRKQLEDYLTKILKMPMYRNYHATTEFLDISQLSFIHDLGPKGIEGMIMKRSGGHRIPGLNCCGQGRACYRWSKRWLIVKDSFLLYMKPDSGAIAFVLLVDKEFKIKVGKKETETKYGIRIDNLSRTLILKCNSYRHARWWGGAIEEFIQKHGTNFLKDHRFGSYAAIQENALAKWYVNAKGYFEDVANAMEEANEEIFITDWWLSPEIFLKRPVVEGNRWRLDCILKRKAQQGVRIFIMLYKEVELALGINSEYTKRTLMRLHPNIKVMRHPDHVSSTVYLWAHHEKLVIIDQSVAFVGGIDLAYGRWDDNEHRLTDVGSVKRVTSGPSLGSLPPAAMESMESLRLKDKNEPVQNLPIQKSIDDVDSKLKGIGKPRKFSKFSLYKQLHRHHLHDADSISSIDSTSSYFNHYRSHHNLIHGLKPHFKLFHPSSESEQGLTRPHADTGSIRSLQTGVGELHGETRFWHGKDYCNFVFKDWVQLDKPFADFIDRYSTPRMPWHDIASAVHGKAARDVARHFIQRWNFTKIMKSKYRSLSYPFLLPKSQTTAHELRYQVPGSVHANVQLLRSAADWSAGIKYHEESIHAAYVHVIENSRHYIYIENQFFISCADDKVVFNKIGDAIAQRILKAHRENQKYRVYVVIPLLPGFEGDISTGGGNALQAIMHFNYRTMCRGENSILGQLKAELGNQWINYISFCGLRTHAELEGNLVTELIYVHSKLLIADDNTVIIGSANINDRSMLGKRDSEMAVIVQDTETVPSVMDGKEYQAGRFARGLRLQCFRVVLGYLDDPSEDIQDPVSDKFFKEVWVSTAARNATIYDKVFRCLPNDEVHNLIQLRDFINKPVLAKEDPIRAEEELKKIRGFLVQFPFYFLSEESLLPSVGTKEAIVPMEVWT
# Chain of Phospholipase D1 (Homo sapiens) (Q13393 whole entry, looked up): as above
row,SMILES,remaining activity
1,CC(C(=O)NCCN1CCC(n2c(=O)[nH]c3ccccc32)CC1)(c1ccccc1)c1ccccc1,104%
2,C[C@@H](CN1CCC(n2c(=O)[nH]c3cc(-c4ccccc4)ccc32)CC1)NC(=O)[C@H]1C[C@@H]1c1ccccc1,67.4%
3,CC(C)[C@@H](CN1CCC(n2c(=O)[nH]c3ccccc32)CC1)NC(=O)c1ccc(F)cc1,103%
4,O=C(NCCN1CCN(c2ncccn2)CC1)c1ccc2ccccc2c1,118%
5,Cc1ccc(C(=O)N[C@@H](C)CN2CCC(n3c(=O)[nH]c4c(F)cccc43)CC2)cc1,40.7% (active)
6,O=C1c2ccccc2C(=O)N1CCCNCc1ccccn1,175%
7,O=C(NCCN1CCC(n2nnc3ccccc32)CC1)c1ccc2ccccc2c1,19.1% (active)
8,CC(C(=O)NCCN1CCN(c2ccncc2)CC1)(c1ccccc1)c1ccccc1,204%
9,O=C(CCc1ccccc1)NCCN1CCC(n2c(=O)[nH]c3ccccc32)CC1,76.1%
10,C[C@@H](CN1CCC2(CC1)CN(S(C)(=O)=O)c1ccccc12)NC(=O)c1cnc2ccccc2c1,118%
11,COc1cc(C(=O)NCCN2CCN(c3ccncc3)CC2)ccc1N,90.7%
12,O=C(NCCN1CCC(n2c(=O)[nH]c3ccccc32)CC1)c1cc2ccccc2c2ccccc12,7.23% (active)
13,CCNC(=S)NCCN1CCC(n2c(=O)[nH]c3ccccc32)CC1,144%
14,Cn1c(C2CCN(CCN)CC2)nc2ccccc21 (tested in a mixture with another compound),75%
15,O=C(NCCN1CCC(n2c(=O)[nH]c3ccccc32)CC1)c1cccc(F)n1,34% (active)
16,O=c1[nH]c2ccccc2n1C1CCN(CCNS(=O)(=O)c2ccccc2Br)CC1,112%
17,Cc1cc(C)c(S(=O)(=O)NCCN2CCC(n3c(=O)[nH]c4ccccc43)CC2)c(C)c1,133%
18,COc1ccc2c(c1)c(CC(=O)NCCN1CCC(n3c(=O)[nH]c4ccccc43)CC1)c(C)n2C(=O)c1ccc(Cl)cc1,98.1%

row,SMILES,remaining activity
1,O=C(c1ccc2ccccc2c1)N1CCC(n2c(=O)[nH]c3cc(Cl)ccc32)CC1,77.3%
2,O=C(NCCN1CCC2(CCc3ccccc32)CC1)[C@H]1C[C@@H]1c1ccccc1,125%
3,O=C(NCCN1CCC(n2c(=O)[nH]c3ccccc32)CC1)C1CCCCCC1,98.9%
4,Cc1cccc(NC(=S)NCCN2CCC(n3c(=O)[nH]c4ccccc43)CC2)c1,148%
5,O=C(NCCN1CCC(n2c(=O)[nH]c3ccccc32)CC1)c1ccc(Cc2ccccc2)cc1,91.5%
6,C[C@@H](CN1CCC2(C=Cc3ccccc32)CC1)NC(=O)[C@H]1C[C@@H]1c1ccccc1,126%
7,O=C(NCCN1CCN(c2ccccn2)CC1)c1ccc(Cl)cc1,153%
8,C[C@@H](CN1CCC(n2c(=O)[nH]c3cc(-c4ccc(F)c(F)c4)ccc32)CC1)NC(=O)[C@H]1C[C@@H]1c1ccccc1,59%
9,CC1(C)[C@H]2CC[C@]1(CS(=O)(=O)NCCN1CCC(n3c(=O)[nH]c4ccccc43)CC1)C(=O)C2,121%
10,C[C@@H](CN1CCC(n2c(=O)[nH]c3cc(-c4ccsc4)ccc32)CC1)NC(=O)[C@H]1C[C@@H]1c1ccccc1,41.3% (active)
11,O=C(C1C[C@@H]1c1ccccc1)N1CCC(n2c(=O)[nH]c3cc(Cl)ccc32)CC1 (stereo partly specified),89.8%
12,C[C@H](CN1CCC2(CC1)CNCc1ccccc12)NC(=O)c1ccc2ccccc2c1,126%
13,O=C(NCCN1CCC(n2c(=O)[nH]c3ccccc32)CC1)c1cccc(Cl)n1,37.8% (active)
14,O=c1[nH]c2ccccc2n1C1CCN(CCNC(=S)Nc2ccccn2)CC1,148%
15,C[C@@H](CN1CCC(c2nc3ccccc3[nH]2)CC1)NC(=O)C1CC1c1ccccc1 (stereo partly specified),87.4%
16,O=c1[nH]c2ccccc2n1C1CCN(CCNS(=O)(=O)c2ccccc2[N+](=O)[O-])CC1,132%
17,O=C(NCCN1CCC(c2nc3ccccc3[nH]2)CC1)c1cnc2ccccc2c1,123%
18,CC1(C)[C@@H]2CC[C@@]1(CS(=O)(=O)NCCN1CCC(n3c(=O)[nH]c4ccccc43)CC1)C(=O)C2,103%
